The values that follow come from PubChem BioAssay AID463173 (ICCB-Longwood Screening Facility, Harvard Medical School, 2010).

Among all 52,000 compounds or so, about 1,700 (3.3%) were called active. The sample holds actives, similar compounds and a random draw of the others, so the mix is not that of the screen. Cut-off read from the data, not from the text of the source: active = survival mostly below about 52% (no sharp cut-off); inactive = mostly above about 56%.

The test system of the assay is Wild type. The experiment in a line: growth inhibition of S. aureus wild type versus tarO mutant, primary screen, teichoic acid synthesis inhibitors, RN4220, OD600 (AID 463173). Particulars: S. aureus RN4220 wild type/DeltatarO growth, OD600, 18 h, hits give low values, screened at 18.75 µg/mL (by protocol).
As to `COc1ccccc1OC(C)C(=O)Nc1cccc(-c2nc3ccccc3s2)c1` (stereo not drawn), the survival was 29% (inactive).
To `Cc1c(Cl)cccc1NC(=O)c1cc2nc(-c3ccc4c(c3)OCO4)cc(C(F)(F)F)n2n1` belongs 76% (inactive); to `Cc1ccc(-c2nc3ncccc3o2)cc1NC(=O)COc1ccc(C(C)C)cc1`, 11% (active).
To `COc1ccc(N2CCN(c3nc(-c4ccccc4F)nc4ccccc34)CC2)cc1` belongs 92% (inactive).
To `COC(=O)c1sc(-c2ccccc2)cc1NC(=O)c1cccc(F)c1` belongs 87% (inactive).
Turning to `Cc1ccc(S(=O)(=O)c2nc(-c3ccc(Cl)cc3)oc2N2CCCCCC2)cc1`, the survival is 30% (inactive).
To `Cc1ccccc1CCNC(=O)c1cc2ccccn2n1` belongs 84% (inactive).
Consider `CN(C)c1ccc(C(CNS(=O)(=O)c2ccc(F)cc2)N2CCOCC2)cc1` (stereo not drawn), for which the survival was 83% (inactive).
For the molecule `COc1ccc(-c2nnn(CC(=O)N(CC3CCCO3)C(C(=O)NC3CCCCC3)c3cccs3)n2)cc1` (stereo not drawn), the survival was 103% (inactive).
To `CCC(CC)C(=O)N1CCN(Cc2ccccc2)CC1` belongs 108% (inactive).
Then `NS(=O)(=O)c1ccc(Nc2nc3nonc3nc2Nc2ccc(S(N)(=O)=O)cc2)cc1`, with 109% (inactive); and `COc1ccc(CCNC(=O)CCc2c(C)c3cc4c(C)coc4cc3oc2=O)cc1`, with 90% (inactive); and `CCn1c(C(=O)NCc2ccccc2Br)cc2oc3ccccc3c21`, with 36% (inactive).
For `O=C(C1CCN(c2ncnc3c2nc2n3CCCCC2)CC1)N1CCN(c2cccc(Cl)c2)CC1`, the survival is 57% (inactive).
Then `Cc1ccc(CCNC(=O)c2ccc3c(c2)N(Cc2cccc(F)c2)C(=O)c2ccccc2S3)cc1`, with 71% (inactive).
In the case of `CCOC(=O)N1CCC(NC(=O)c2cnn(-c3cccc(Cl)c3C)c2C2CCN(C(=O)OC(C)(C)C)CC2)CC1`, the survival is -3% (active).
Then `O=C(Cn1cnc2onc(-c3ccc(F)cc3)c2c1=O)N1CCN(c2ccccc2F)CC1`, with 71% (inactive); and `Oc1c(C(c2ccccc2Cl)N2CCCC2)sc2nc(-c3ccco3)nn12` (stereo not drawn), with 82% (inactive).
Then `Cc1ccc(Cl)cc1-n1c(CCC(=O)O)ccc1-c1cccs1`, with 64% (inactive).
Regarding `Cc1ccc(NC(=O)c2c(C)nn(-c3ccccc3)c2-n2cccc2)c(Cl)c1`, the survival was 78% (inactive).
`CCc1ccc(N2CC(c3nnc(NC(=O)c4ccco4)s3)CC2=O)cc1` (stereo not drawn): the survival was 78% (inactive).
Regarding `COc1cccc(-c2nc(CS(=O)CC(=O)N3CCN(c4cccc(C(F)(F)F)c4)CC3)c(C)o2)c1` (stereo not drawn), the survival is -2% (active).
Then `COc1ccc(-n2cc(C(=O)Oc3cc(C)cc(C)c3)c3ccccc3c2=O)cc1`, with 153% (inactive); and `COc1ccc(CNc2nc3c(-c4cccc(F)c4)nnn3c3ccccc23)cc1`, with 86% (inactive).
Take `O=C(C1CCCCC1)N(Cc1cccnc1)c1nc2ccc(Cl)cc2s1`: the survival was 72% (inactive).
Consider `CCOC(=O)Cn1c(=O)n(-c2ccccc2OC)c2nc(-c3ccccc3)nc(C(N)=O)c21`, for which the survival was -3% (active).
Then `CCOc1ccc(NC(=O)CCSc2nc(-c3ccc4c(c3)OCO4)cc(C(F)(F)F)n2)cc1`, with 72% (inactive); and `Cc1cc(OC(C)C(=O)Nc2cccc(-c3nc4ccccc4o3)c2)cc(C)c1Cl` (stereo not drawn), with 55% (inactive); and `CCOc1ccc(-c2nc(CSCC(=O)N3CCN(c4ccc(F)cc4)CC3)c(C)o2)cc1`, with 113% (inactive).
To `Cc1ccc(-n2nc(C)c3c(C(=O)NCc4ccccc4)cc(C4CC4)nc32)cc1` belongs 82% (inactive).
As to `Cc1ccc(C)c(CN2CCCN(Cc3ccccc3C)S2(=O)=O)c1`, the survival is 76% (inactive).
To `O=C(Nc1ccc(NC(=O)c2cccs2)cc1)c1cccs1` belongs 113% (inactive).
Consider `CC(=O)c1cc(-c2ccccc2)n(CCC(=O)Nc2ccc(C)cc2C)c1C`, for which the survival was 85% (inactive).
`O=C(Cn1cc(S(=O)(=O)N2CCN(c3ccccc3F)CC2)c2ccccc2c1=O)Nc1ccc(F)cc1Cl`: the survival is 129% (inactive).
For `COCCNc1ccc2cc(S(=O)(=O)N3CCCCC3)ccc2n1`, the survival was 56% (inactive).
To `Fc1ccc(Nc2c(-c3ccccn3)nc3ccc(Cl)cn23)cc1` belongs 73% (inactive).
To `O=C(NC1CCCC1)c1ccc2c(=O)n(Cc3ccccc3)c(SCc3ccccc3F)nc2c1` belongs -3% (active).
On to `CCOc1ccc(CCNC(c2nnc(-c3ccccc3)o2)c2ccccc2Cl)cc1OCC` (stereo not drawn), for which the survival is 4% (active).
To `CCCN(CCC)S(=O)(=O)c1ccc(C(=O)N2CCn3c4c(c5cc(C)ccc53)CCCC42)cc1` (stereo not drawn) belongs 82% (inactive).
Regarding `COc1ccc(Cl)cc1NC(=O)COC(=O)CC(C)(C)CC1=NS(=O)(=O)c2ccccc2N1`, the survival is 81% (inactive).
To `Cc1cc(C)c(-c2n[nH]c3c2C(c2ccccc2F)N(CCO)C3=O)c(O)c1` (stereo not drawn) belongs 83% (inactive); to `CNC(=O)C1CCC(Cn2c(=O)c3sccc3n(CC(=O)NCc3ccc(C)cc3)c2=O)CC1` (stereo not drawn), 73% (inactive); to `Cc1cccc(OCCCCn2c(C3CC(=O)N(c4ccc(C)cc4C)C3)nc3ccccc32)c1` (stereo not drawn), 18% (inactive).
Then `COC(=O)c1cc2sc(C)cc2n1Cc1cccc(OC)c1`, with 0% (active); and `COc1cccc(-n2c(SCC(=O)Nc3cc(C)ccc3C)nc3c(oc4ccccc43)c2=O)c1`, with 96% (inactive).
For `COc1ccccc1NC(=O)CSc1ncc2c(n1)-c1cc(Cl)ccc1N(C)S2(=O)=O`, the survival was 73% (inactive).
Then `Cc1ccc(NC(=O)CSc2nnc(C)n3c2cc2sccc23)c(C)c1`, with 84% (inactive); and `CC(=O)N1CCc2cc(CNC(=O)Nc3ccc(Br)c(C)c3)ccc21`, with 85% (inactive); and `COC(=O)c1cc2c(ccn2-c2ccc(F)cc2)n1Cc1ccccc1`, with 88% (inactive).
Then `O=c1c2cc3c(cc2nc2sc(Nc4ccc(F)c(Cl)c4)nn12)OCO3`, with 138% (inactive); and `CC1CCN(c2ccc(-c3cccc(NS(=O)(=O)c4ccc(Cl)s4)c3)nn2)CC1`, with 71% (inactive); and `Cc1ccc(NS(=O)(=O)c2ccc3nc(-c4ccccc4)[nH]c3c2)cc1Cl`, with 1% (active).
To `COc1ccc(NC(=O)c2cc(C)nc3c2c(C)nn3-c2cccc(Cl)c2C)c(OC)c1` belongs 85% (inactive); to `COCCCN1C(=O)c2[nH]nc(-c3cc(C)ccc3O)c2C1c1ccc(F)cc1` (stereo not drawn), 92% (inactive); to `Cc1cccc(-c2noc(-c3ccc(N4CCN(C)CC4)c([N+](=O)[O-])c3)n2)c1`, -3% (active).
As to `CCCCNc1cc(N2CCN(C3CCCCC3)CC2)c2noc3c2c1C(=O)c1ccccc1-3`, the survival is -1% (active).
Then `Clc1ccc(-c2nnn3c2nc(N2CCCCC2)c2ccccc23)cc1`, with 45% (inactive); and `O=S(=O)(c1ccccc1)c1nnn2c1nc(NCc1ccc(Cl)cc1)c1sccc12`, with 88% (inactive); and `COc1cc(-c2ccno2)ccc1S(=O)(=O)N1CCN(c2cccc(Cl)c2)CC1`, with -3% (active).
Take `COC(=O)c1cc2occc2n1Cc1cccc(C)c1`: the survival was -1% (active).
Then `CCOC(=O)c1c(C)[nH]c(C)c1S(=O)(=O)N1CCC(C(=O)NCc2ccc(F)cc2)CC1`, with 1% (active).
As for `Cc1cc(C)cc(OCCn2c(CCNC(=O)C3CCCCC3)nc3ccccc32)c1`, the survival is 105% (inactive).
As to `CC(C)Cn1c(N2CCN(C(=O)Nc3ccc(Cl)cc3)CC2)nc2ccccc21`, the survival is 99% (inactive).
Then `CCn1nc(C)c2c(-c3ccccc3)cc(=O)n(C(C)C(=O)Nc3ccc(OC)c(OC)c3)c21` (stereo not drawn), with 59% (inactive); and `CCOC(=O)c1cccc(NS(=O)(=O)c2cc(Br)cc3c2N(C(=O)C2CC2)CC3)c1`, with 151% (inactive).
`CCN(CC)C(=O)c1sc2c(c1C)c(=O)n(-c1ccc(Cl)c(Cl)c1)c(=O)n2Cc1cc(=O)n2ccccc2n1`: the survival is 118% (inactive).
Then `CC(C)n1nnnc1SCC(=O)OC1CCCCC1`, with 127% (inactive); and `CN(C)C(=O)C1Cc2ccccc2CN1S(=O)(=O)c1ccc(F)cc1` (stereo not drawn), with 105% (inactive); and `CCOC(=O)C1CCC(CN(Cc2ccc(Cl)cc2)S(=O)(=O)c2cc(Cl)cc(Cl)c2)CC1` (stereo not drawn), with 59% (inactive).
Then `O=C(Nc1ccc(OC(F)(F)F)cc1)NC1COc2ccccc2C1` (stereo not drawn), with -3% (active).
Then `CCOc1ccc(-c2c(C)nn3c(C)c(C(=O)Nc4cccc(Cl)c4C)cnc23)cc1OCC`, with 67% (inactive); and `Cc1ccc2nc(Cl)c3cc(C(=O)NCCCN(C)Cc4ccccc4)sc3c2c1`, with -3% (active).
Turning to `CC(=O)c1cc(-c2ccc(F)cc2)n(CC(=O)Nc2cc(C)cc(C)c2)c1C`, the survival is 66% (inactive).
Then `Cc1cc(C)cc(-n2c(C)nc3cc(C(=O)NCc4ccc(F)cc4)ccc32)c1`, with 138% (inactive); and `Cc1ccc(OCc2nc(C#N)c(NCCc3ccccc3)o2)cc1`, with -1% (active); and `Cc1ccc(CNC(=O)CSc2nc3ccsc3c(=O)n2-c2ccc(Br)cc2)cc1`, with 14% (active).
To `O=C(NC1CCCCC1)c1ccco1` belongs 102% (inactive); to `Cc1cccc(C(=O)Nc2sc3c(c2C(=O)O)CCCC3)c1`, 40% (inactive); to `CCOC(=O)c1cnc2c(C)cc(Cl)cc2c1NCCc1ccc(OC)c(OC)c1`, 48% (inactive).
Then `COc1ccc(COC(=O)c2[nH]c3c(c2C)C(=O)CC(c2ccc(OC)c(OC)c2)C3)cc1` (stereo not drawn), with 92% (inactive); and `COc1ccc(C(C)NC(=O)CN(c2cc(OC)ccc2OC)S(=O)(=O)c2ccccc2)cc1` (stereo not drawn), with 76% (inactive); and `Cc1ccc(SCC(=O)Nc2ccc3oc(-c4cccc(C)c4)nc3c2)cc1`, with 96% (inactive).
`Cc1ccc(C)c(Nc2cc(C(=O)NCCCN(C)C3CCCCC3)c3ccccc3n2)c1`: the survival is 99% (inactive).
To `CCC(C)Nc1sc(S(=O)(=O)CC)nc1S(=O)(=O)c1ccc(C)cc1` (stereo not drawn) belongs 78% (inactive); to `Cc1ccc2oc(-c3cc(NC(=O)c4oc5ccccc5c4C)ccc3Cl)nc2c1`, 81% (inactive).
As to `Cc1cccc(NC(=O)c2ccc(F)c(S(=O)(=O)N3CCC4(CC3)OCCO4)c2)c1`, the survival is 71% (inactive).
Then `COc1ccc(CNC(=O)CCc2c(C)nc3nc(CNC(=O)OC(C)(C)C)nn3c2C)cc1`, with 77% (inactive); and `Cc1nc2c(C(=O)NCCc3ccc(Cl)cc3)cnn2c(C)c1Cc1ccc(F)cc1`, with 73% (inactive); and `CCOc1ccc(S(=O)(=O)c2c(C(=O)c3ccc(C)c(C)c3)cnc3ccccc23)cc1`, with 80% (inactive).
Then `Fc1ccc(Br)cc1C1C=C(c2ccc(Br)cc2)Nc2nnnn21` (stereo not drawn), with 81% (inactive); and `Cc1ccc2c(CNCCc3ccc(Cl)cc3)c(C(=O)O)n(Cc3ccc(F)cc3)c2c1`, with 4% (active); and `CC1Cc2ccccc2N1S(=O)(=O)c1nnc(NC(=O)c2ccccc2)s1` (stereo not drawn), with 18% (inactive).
As to `O=C(Nc1ccc2oc(=O)ccc2c1)c1cccc(F)c1`, the survival is 106% (inactive).
